Screening data as filed in PubChem.
Hits are enriched below; roughly 2.7% of the tested compounds scored in any of these assays.
aDG glyco act – increases alpha dystroglycan glycosylation | Pro5-aDG cells, alpha-DG glycosylation AlphaScreen (IIH6); 0% Pro5, 100% B10-LARGE cell signal | activation, % at 10 µM | hit rate 0.22% among 360,000;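 active = activation of at least 8% versus controls, or a plate z-score of at least 8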;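 note: Pro5 are CHO cells carrying HIG-tagged alpha-DG that lacks glycosylation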
MPTP block – inhibitors of mitochondrial permeability transition pore | isolated mouse mitochondria, Ca2+ swelling absorbance, 30 min | inhibition, % at 10 µM | hit rate 1.4% among 360,000;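 active = inhibition of 50% or more, scaled per plate between neutral and stimulator controls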;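 note: 0% = DMSO wells given calcium and 100% = 1 mM EGTA wells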
NadD block – NadD (S. aureus) enzyme inhibition; purified NadD enzyme, colorimetric absorbance read-out; inhibition, % at 20 µM; hit rate 0.78% among 360,000; AID 602399; in the data active = inhibition above about 26%
TAG inh – inhibitors of triacylglycerol accumulation. H9c2 cells, Nile Red lipid (TAG) fluorescence; cells loaded with 200 µM oleic acid. inhibition, % at 12.5 µM. hit rate 0.66% among 230,000;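 active = pattern-corrected inhibition of lipid staining of at least 50% with the nuclear-stain viability signal not falling by more than 50%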;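 note: 0% = DMSO wells and 100% = triacsin C control wells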
NadD inh conf – confirmation of Staphylococcus aureus NadD inhibitors. shares compounds with NadD block. purified S. aureus NadD, colorimetric enzyme assay. inhibition, % at 20 µM. hit rate 13% among 2,000; in the data active = inhibition mostly above about 42%, no sharp cut-off; inactive = mostly below about 42%
* hit, by the source's call; / = no result given.

SMILES	aDG glyco act	MPTP block	NadD block	TAG inh	NadD inh conf
COc1cc(NCCCCCCN)c2ncccc2c1OC	7	2	51*	7	22
O=C(C[n+]1ccccc1)N/N=C/c1cc(Br)cc(Br)c1O	0	-2	-10	/	/
C[C@H](CO)N1C[C@H](C)[C@@H](CN(C)S(=O)(=O)c2ccccc2)Oc2ccc(NC(=O)Nc3ccc(C(F)(F)F)cc3)cc2C1=O	0	1	35*	28	6
CN1CCN(C(=O)c2cc([N+](=O)[O-])ccc2Cl)CC1	0	0	-1	/	/
O=C1CC(=C2c3ccccc3-c3ccccc32)C(=O)N1CCCCN1CCN(c2ccccc2)CC1	0	-1	48*	17	30
CCOc1ccccc1N1CCN(c2nc3ccccc3nc2C(C#N)C(=O)OC)CC1 (configuration not stated)	-1	2	9	2	/
Cc1cccc(-n2c(C)cc(/C=C3\C(=N)N4N=C(CC(C)C)SC4=NC3=O)c2C)c1	0	12	26	/	/
CCN1CCN(CC(=O)Nc2sc3c(c2C#N)CCC(C)C3)CC1 (configuration not stated)	0	-4	-1	7	/
CSc1nc2ccc(NS(=O)(=O)c3ccccc3F)cc2s1	1	0	-7	/	/
COc1ccc(/C=C(\C#N)C(=O)OCC(=O)Nc2ccc(-c3nc4ccc(C)cc4s3)cc2)cc1	0	-1	29*	17	6
Cc1noc(NS(=O)(=O)c2ccc(NC(=O)C(Cl)(Cl)Cl)cc2)c1C	0	-1	-4	8	/
O=C1Nc2ccccc2N=C(c2ccccc2)C1N(C(=O)c1ccnc2ccccc12)c1ccccc1 (configuration not stated)	0	-1	16	/	/
c1cc(-c2ccsc2)n2cnnc2c1	0	2	-2	-3	/
NC(=O)[C@H]1CC2(CC(c3cccc(NC(=O)CC(c4ccccc4)c4ccccc4)c3)=NO2)CN1C(=O)CC(c1ccccc1)c1ccccc1 (some centres not stated)	0	1	42*	18	19
COc1ccc(CCN(C)Cc2c(O)ccc3cc(Br)ccc23)cc1OC	0	0	-10	/	/
CCSc1nc2sc3c(c2c(=O)n1-c1ccccc1C)CCN(C)C3	0	0	4	/	/
C=CC[C@H](CC(=O)N(CCO)Cc1ccccc1)C(=O)N[C@H](COC(=O)[C@@H](CC=C)CC(=O)OC(C)(C)C)Cc1ccccc1	1	0	-9	21	/
N#CCC(=O)N/N=C/c1ccc(N2N=C(c3ccccc3)CC2c2ccccc2)cc1 (configuration not stated)	0	2	49*	/	26
CC(=O)c1ccc(N2CCN(C(=O)CCCn3c(=S)[nH]c4cc5c(cc4c3=O)OCO5)CC2)cc1	0	6	46*	-1	15
COc1cc(OC)cc(C2=Cc3ccccc3C(CC(=O)c3ccco3)N2c2ccc(-c3cccnc3)cc2)c1 (configuration not stated)	0	1	35*	/	36
CCOC(=O)/C=C1\CC(C(=O)OCC)Oc2c(OC)cccc21 (configuration not stated)	0	1	39*	-5	38
Cc1cc(NC(=O)NN2CCOCC2)nn1-c1c(Cl)cccc1Cl	0	2	-5	-4	/
O=C(NCCc1ccccn1)c1cc2ccccc2o1	0	1	0	/	/
Cc1ccc(N=C2SC(C(=O)Nc3ccc(OC(F)(F)F)cc3)C(N)=C2C(=O)Nc2c(C)cc(C)cc2C)cc1 (configuration not stated)	0	40	33*	/	38
CC(C)(C)c1ccc(Oc2cccc(C3CC(=O)C(C4NCCc5ccccc54)C(=O)C3n3cncn3)c2)cc1 (configuration not stated)	0	1	41*	-11	41
SMILES	aDG glyco act	MPTP block	NadD block	TAG inh	NadD inh conf
COc1ccc(S(=O)(=O)Nc2cccc(-c3ccc(N4CCCCCC4)nn3)c2)c(OC)c1	0	-1	28*	/	36
CC(C(=O)Nc1ccc(Cl)cc1)N(C)Cc1cccs1 (configuration not stated)	0	2	1	/	/
CCn1c2ccccc2c2cc(NC(=O)CSc3nccc(=O)[nH]3)ccc21	0	2	41*	6	50*
COc1ccc2[nH]c3c(c2c1)CCN1C(=O)C(CC(=O)NCCN2CCOCC2)C[C@H](C(=O)N2CCCCC2)[C@@]31CCc1ccccc1 (some centres not stated)	0	-3	-5	3	/
O=C(CN1C(=O)c2ccccc2S1(=O)=O)NCCc1ccc(F)cc1	0	1	-2	-7	/
CCOc1ccc(C(=O)Nc2cccc(-c3cc4ccccc4oc3=O)c2)cc1[N+](=O)[O-]	1	2	36*	45	-4
Cc1ccc(/C=C/c2nc3sc(C(=O)O)c(C)c3c(=O)[nH]2)cc1[N+](=O)[O-]	0	0	36*	/	1
COc1ccc(N=C2C(=Nc3ccc(OC)cc3)N(c3ccc(OC)cc3)C(=S)N2c2ccccc2)cc1	0	3	30*	/	3
CCOC(=O)[C@H]1[C@H]2COc3ccc(Cl)cc3[C@@H]2N2C(=O)c3cc(Br)ccc3NC(=O)[C@@]12C	0	-2	-4	13	/
O=C(O)CCC(=O)c1ccc(C2CCCCCC2)cc1	0	-2	-4	/	/
Cc1ccc(S(=O)(=O)Nc2ccc(Nc3nccn4c(-c5cccc(OC(F)(F)F)c5)cnc34)cc2)cc1	3	2	33*	39	53*
CC1(C)Cc2c(sc3c2c(=N)n(Cc2ccco2)c(=O)n3Cc2ccc(Cl)cc2)CO1	0	2	32*	23	20
CCCCC(CC)C(=O)Nc1cc(C(=O)NCc2ccc(C)cc2)ccc1N1CCC2(CC1)CC(c1cccc(Br)c1)=NO2 (configuration not stated)	0	-1	28	41	/
CCc1cccc(OCC(=O)Nc2cc(S(=O)(=O)N3CCOCC3)ccc2N2CCCC2)c1	0	-1	2	-5	/
CCOC(=O)C1CCN(C(=O)Nc2ccc3c(c2)nc(C)n3C)CC1	0	-3	-1	/	/
CCCCC1=CC2=CC(=O)C(C)(OC(=O)CCc3ccccc3)C(=O)C2=CO1 (configuration not stated)	0	3	66*	-8	39*
Cc1cc(O)c(-c2cc(C(=O)NCc3ccc4c(c3)OCO4)[nH]n2)cc1C	0	8	5	/	/
COc1ccc(C(=O)N/C(=C\c2cn(S(=O)(=O)N(C)C)c3ccccc23)C(=O)N2CCN(C)CC2)cc1OC	1	1	-4	15	/
COc1ccc(-c2csc3ncnc(N4CCN(S(=O)(=O)c5cccc(Br)c5)CC4)c23)cc1	0	1	31*	4	18
